Bioassay records from PubChem BioAssay.
Most compounds without a hit are left out; they make up all but 2.7% or so of the library.
EWS-Fli block: inhibitors of EWS/Fli oncoprotein transcriptional activity; hit rate 0.67% among 350,000; A673 NR0B1-luciferase reporter, viability-normalised; inhibition, % at 12.6 µM; AID 651661;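 active means mean inhibition of at least 50% after viability correction, with every replicate also passing that limit; inconclusive means mean reaches 50% but only one of two replicates passes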;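 further: firefly luciferase signal divided by Alamar Blue viability fluorescence both relative to DMSO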
Env fusion inh: inhibitors of HIV Env-mediated cell fusion; HeLa-JRFL Env/CEM21 cell fusion, luciferase; inhibition, % at 12.3 µM; hit rate 1.1% among 360,000; AID 651610;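 active means mean replicate inhibition score of at least 50 and every replicate individually at or above 50; inconclusive means only one of the two criteria met; inactive means mean below 50 and not all replicates reaching 50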;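 further: 0% = plate neutral controls and 100% = maraviroc near 300 nM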
PGC1a acetyl inh: PGC1a acetylation modulation, inhibitor mode. U2OS PGC1a acetylation, AlphaScreen anti-acetyl-lysine; with virally co-expressed GCN5 acetyltransferase. inhibition, % at 15.6 µM. hit rate 0.17% among 350,000. AID 651687;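 active means every replicate shows inhibition of at least 40%; inconclusive means mean inhibition at least 40% but some replicate below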;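 further: 0% = neutral control wells and 100% = positive control wells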
GSIS activator: primary screen for activators of insulin secretion dependent on glucose, INS-1E cells, GLuc reporter luminescence. hit rate 0.61% among 370,000. activation, % at 16.6 µM. AID 743287. INS-1E GLuc reporter insulin secretion, 2-3 h;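 active means lowest replicate activation of at least 40%, so every replicate reaches that level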;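 further: 0% = median of neutral control wells and 100% = median of IBMX positive control wells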
CFTR F508del cor: correctors of CFTR F508del function in bronchial epithelial cells; hit rate 0.36% among 350,000; activity (quench increase), % at 7.58 µM; AID 720511; CFBE cells, YFP halide quenching; stimulated with forskolin plus potentiator P3; % fluorescence drop versus neutral controls;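 active means mean added fluorescence quench of at least 8% versus neutral control, with both replicates also reaching 8%; inconclusive means only one of the mean or replicate conditions met; inactive means mean below 8% and not both replicates reaching 8%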;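 further: cells transiently co-express mutant CFTR-F508del with the halide-sensitive YFP; corrector assay measuring rescue of mutant channel to the surface after 24 h compound exposure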
PAX8 reporter: PAX8 transcriptional activity inhibition; RMG-I TPO-luciferase reporter, SteadyGlo, 24 h; inhibition, % at 12.6 µM; hit rate 1.2% among 360,000;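 active means mean replicate inhibition at least 60% with every replicate also reaching 60%; inconclusive means only one of the two criteria is met; inactive means mean below 60% and not all replicates reaching 60%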;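 further: luciferase light reporting Pax8 driven TPO promoter activity; plate controls were median of neutral control wells for no effect and mitoxantrone controls for full effect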
Active calls of the source: *; ? = inconclusive; . = not tested or not shown; [ ] = dose if it differs, or a comment.

SMILES	EWS-Fli block	Env fusion inh	PGC1a acetyl inh	GSIS activator	CFTR F508del cor	PAX8 reporter
Cc1cccc(/C=C/C(=O)c2ccc([N+](=O)[O-])o2)c1	63*	-82	.	-37	-5	28
N#Cc1ccc(S(=O)(=O)N2CCCN(c3nc4ccc(Cl)cc4s3)CC2)cc1	20	55*	.	-3	-3	15
Cc1ccc(-c2csc3nnc(SCC(=O)Nc4cccc(C)n4)n23)cc1	.	107*	-3	4	.	.
C[C@H]1CN([C@@H](C)CO)C(=O)Cc2cc(NC(=O)Nc3cccc4ccccc34)ccc2O[C@@H]1CN(C)Cc1ccccc1	0	-1[16.7 µM]	.	-7	-1	21
Cc1onc(-c2ccccc2)c1C(=O)Nc1sc2c(c1C(N)=O)CCC2	.	17	.	.	.	2
O=S(=O)(NC1CC1)c1ccc(S(=O)(=O)N2CCCc3ccccc32)cc1	.	69*	9	-17	.	.
C/C=C1\COC(C(=O)NCc2ccccc2)(C(F)(F)F)C=C1C=C(C)C (stereo not given)	-8	4	.	112*	3	-21
COc1ccc(C2CC(c3cccc(F)c3)=NN2c2ccc(S(N)(=O)=O)cc2)cc1 (stereo not given)	11	14	-7	2	-3	-11
CCN(CCO)c1nc(NCc2ccccc2)c2cnn(C)c2n1	-4	11	7	3	1	11
CCOc1ccc(/C=C2\SC(=S)N(NS(=O)(=O)c3ccccc3)C2=O)cc1OC	-2	0	10	62*	1	-19
COc1cccc(OCCCN2CCN(S(=O)(=O)c3ccc(NC(C)=O)cc3)CC2)c1	.	63*	0	.	.	.
COC(=O)c1c(CC[C@@H](CO)NC(=O)N[C@@H](Cc2ccccc2)Cn2cc(-c3ccccc3)nn2)oc(C(=O)N2CCOCC2)c1C(=O)OC	0	7[16.7 µM]	8	.	0	10
C[C@@H]1CN([C@@H](C)CO)C(=O)Cc2cc(NC(=O)CCC(F)(F)F)ccc2O[C@@H]1CN(C)S(=O)(=O)c1ccc(F)cc1	-9	15[16.7 µM]	-4	0	-2	4
Cc1nn(-c2ccc3ccccc3c2)c(=O)c2ccccc12	-45	-28	2	-3	0	-72
C[C@@H]1CN([C@@H](C)CO)C(=O)c2cccc(NC(=O)Nc3ccc(C(F)(F)F)cc3)c2O[C@H]1CN(C)Cc1ccc(Cl)c(Cl)c1	-3	85*[16.7 µM]	4	44*	1	.
O=C(NCCN1CCOCC1)/C(=C/c1ccccc1)NC(=O)c1ccccc1	-8	-5	.	47*	0	-1
CCOC(=O)Oc1c(OC)cc(C(=O)O[C@@H]2C[C@@H]3CN4CCc5c([nH]c6cc(OC)ccc56)[C@H]4C[C@@H]3[C@H](C(=O)OC)[C@H]2OC)cc1OC	10	-115	-13	.	-2	75*
O=C(CCNS(=O)(=O)c1cccs1)N1CCN(c2cccc(Cl)c2)CC1	2	-4	.	-30	0	22
O=C(NC(=S)Nc1ncccn1)c1ccccc1Cl	-28	.	.	-2	4	70*
C[C@H]1CCCCO[C@@H](CN(C)CC2CCCCC2)[C@@H](C)CN([C@@H](C)CO)C(=O)c2cc(NC(=O)CCCN(C)C)ccc2O1	-1	11[16.7 µM]	-5	9	-1	-8
C[C@@H]1CCCCO[C@H](CN(C)Cc2ccc(C(F)(F)F)cc2)[C@H](C)CN([C@H](C)CO)C(=O)c2cc(NS(=O)(=O)c3ccccc3)ccc2O1	11	?	15	-21	-4	89*
C[C@H](CO)N1C[C@H](C)[C@H](CN(C)S(=O)(=O)c2cccs2)Oc2ccc(NC(=O)Nc3ccc4c(c3)OCO4)cc2C1=O	4	47[16.7 µM]	-6	2	-1	.
COc1cc(C(=O)N/N=C/c2sccc2C)cc(OC)c1OC	55*	-139	11	38	2	81*
COCC(=O)N1CCC2(CC1)CN(C(=O)c1ccccn1)[C@@H](CO)c1c2c2ccc(OC)cc2n1C	8	-15[16.7 µM]	.	14	1	.
Cc1cccc(N(Cc2cc(=O)[nH]c3ccccc23)C(=O)CCl)c1	61*	82*	.	3	2	115*
SMILES	EWS-Fli block	Env fusion inh	PGC1a acetyl inh	GSIS activator	CFTR F508del cor	PAX8 reporter
C=CCSc1nc(=O)n2ccccc2n1	-7	13	-3	17	-2	15
COc1ccc(-c2cc(C(F)(F)F)nc(S(=O)(=O)CCCC(=O)Nc3cccc(O)c3)n2)cc1OC	-7	-9	17	-26	-3	63*
CCCNC(=O)[C@@]1(Sc2ccc(C)cc2)CC(=O)N(C2CCCCC2)[C@@H]1c1ccc(CO)cc1I	-4	11[16.7 µM]	-3	.	6	6
C/C=C/c1ccc2c(c1)O[C@@H](CN(C)C(=O)C1CC1)[C@@H](C)CN([C@H](C)CO)S2(=O)=O	-8	0[16.7 µM]	-12	0	1	.
COc1ccc(Br)cc1C(=O)NC(=S)Nc1ccc2[nH]c(=O)[nH]c2c1	-7	-1	8	5	0	-8
COc1cccc(C(=O)N(Cc2ccccc2)Cc2cc3cc4c(cc3[nH]c2=O)OCCO4)c1	.	-22	-20	-8	.	.
COc1nc(N2CCOCC2)nc(-n2cccc2)n1	.	8	.	57*	.	.
O=C(/C=C/c1cccc([N+](=O)[O-])c1)c1ccco1	58*	-176	.	-8	0	-29
COc1ccc2c3c([nH]c2c1)[C@H](CO)N(S(C)(=O)=O)CC31CCN(Cc2cccc(F)c2)CC1	6	.	-2	-9	8.3*	.
C[C@@H]1CCCCO[C@@H](CN(C)C(=O)Cc2ccccc2)[C@@H](C)CN([C@H](C)CO)C(=O)c2cc(NC(=O)Nc3ccccc3)ccc2O1	-6	14[16.7 µM]	0	-5	2	-7
C[C@@H]1CN([C@@H](C)CO)C(=O)c2cc(NC(=O)Nc3ccc(C(F)(F)F)cc3)ccc2O[C@@H](C)CCCCO[C@H]1CN(C)CC1CCCCC1	47	10[16.7 µM]	7	-11	-1	-2
CCCCCCCCN1C(=O)[C@@H](CC(=O)N2CCN(C(=O)C3CC3)CC2)C[C@@]2(C(=O)OC)C1=C[C@H](C1CCCC1)O[C@@H]2C	12	?	.	72*	-3	21
CCOc1ccccc1C=C1SC(=S)NC1=O	-14	78*	0	-30	6	-19
CCCN(CC(=O)Nc1ccccc1OC)C(=O)C1CCCC1	6	9	-10	10	0	-19
NC(=O)[C@H]1CC2(CC(c3cccc(NC(=O)COc4ccc(Cl)cc4)c3)=NO2)CN1C(=O)C(c1ccccc1)c1ccccc1 (stereo not given in full)	10	-93	-8	-4	0	89*
COc1ccc(-c2cc(C(=O)N/N=C/c3cc(OC)c(OC)cc3OC)c3ccccc3n2)cc1	-4	11	45*	-1	-5	-17
C[C@H]1CCCCO[C@H](CN(C)Cc2ccc(C(F)(F)F)cc2)[C@@H](C)CN([C@@H](C)CO)C(=O)c2cc(NS(=O)(=O)c3cccs3)ccc2O1	3	19[16.7 µM]	-13	-28	4	81*
COc1ccccc1-c1ccccc1[C@H]1[C@@H](CO)N(C(=O)C2CC2)[C@H]1C#N	-6	.	14	16	1	0
